PubChem BioAssay AID1159580 (chemical genetic matrix, 2015)
Several values for one entry are separate records, joined by “and”; a condition that tells them apart may be missing. Equal values may be shown once. Hit rate of the full screen: of about 5,500 compounds, about 2,000 (36%) were called active. Not shown: some 18% with an inconclusive outcome. No stated cut-off is given here; in the data, active means normalized growth mostly below about 0.91 (no sharp cut-off); inconclusive means no clear call, values can overlap the other calls; inactive means mostly above about 0.92. The list shows a part of the results.

Test: chemical genetic growth profiling, strain panel (AID 1159580);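 further: tested at 20 µM; growth read once vehicle control cultures reached saturation at 30 °C; 1 = growth at the plate median or of vehicle wells; lower values mean less growth of the strain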
Settings: S. cerevisiae deletion strains, growth OD

Measured: normalized growth

CC(C)(O)[C@@H]1[C@H]2OC(=O)[C@@H]1[C@]1(O)C[C@H]3O[C@]34C(=O)O[C@H]2[C@]14C
inactive: locus YAL013W, strain DEP1, hits give low values 1 | locus YAL021C, strain ccr4, hits give low values 1.01 | locus YAL026C, strain drs2, hits give low values 1.01 | locus YAL030W, strain snc1, hits give low values 1 | locus YBL061C, strain skt5, hits give low values 1 | locus YBR009C, strain hhf1, hits give low values 0.998 | locus YBR021W, strain FUR4, hits give low values 1 | locus YBR023C, strain chs3, hits give low values 1.01 | locus YBR171W, strain sec66, hits give low values 0.99 | locus YBR229C, strain ROT2, hits give low values 1 | locus YBR231C, strain swc5, hits give low values 0.991 | locus YBR279W, strain paf1, hits give low values 1.01 | locus YCL011C, strain gbp2, hits give low values 1.01 | locus YCL016C, strain dcc1, hits give low values 1.01 | locus YCL029C, strain bik1, hits give low values 1.01 | locus YCL061C, strain MRC1, hits give low values 1 | locus YCL069W, strain vba3, hits give low values 1.01 | locus YCR088W, strain abp1, hits give low values 1 | locus YDL005C, strain med2, hits give low values 0.988 | locus YDL035C, strain GPR1, hits give low values 1 | locus YDL040C, strain nat1, hits give low values 1 | locus YDL074C, strain BRE1, hits give low values 1.02 | locus YDL101C, strain DUN1, hits give low values 1.01 | locus YDL134C, strain PPH21, hits give low values 1 | locus YDL185W, strain tfp1, hits give low values 1.01 | locus YDL192W, strain arf1, hits give low values 1.02 | locus YDR001C, strain nth1, hits give low values 1.01 | locus YDR069C, strain doa4, hits give low values 1.01 | locus YDR101C, strain arx1, hits give low values 1 | locus YDR137W, strain rgp1, hits give low values 1 | locus YDR150W, strain NUM1, hits give low values 1 | locus YDR159W, strain sac3, hits give low values 0.993 | locus YDR162C, strain NBP2, hits give low values 1.01 | locus YDR195W, strain ref2 0.988 | locus YDR297W, strain sur2, hits give low values 0.993 | locus YDR318W, strain mcm21, hits give low values 1.01 | locus YDR334W, strain swr1, hits give low values 1.02 | locus YDR335W, strain msn5, hits give low values 1 | locus YDR388W, hits give low values 1.02 | locus YDR392W, strain spt3, hits give low values 0.939 | locus YDR502C, strain sam2, hits give low values 1.03 | locus YEL003W, strain gim4, hits give low values 1 | locus YEL037C, strain rad23, hits give low values 1.02 | locus YEL061C, strain CIN8 (second series), hits give low values 1.01 | locus YEL061C, strain CIN8, hits give low values 1 | locus YER015W, strain faa2, hits give low values 1.01 | locus YER016W, strain bim1, hits give low values 0.997 | locus YER110C, hits give low values 1.02 | locus YER111C, strain swi4, hits give low values 1 | locus YER155C, strain BEM2 (second series), hits give low values 1.01 | locus YER155C, strain BEM2, hits give low values 1 | locus YER167W, strain BCK2, hits give low values 1 | locus YFR010W, strain ubp6, hits give low values 1.01 | locus YGL078C, strain dbp3, hits give low values 1.01 | locus YGL086W, strain mad1, hits give low values 1.02 | locus YGL167C, strain pmr1, hits give low values 1 | locus YGL173C, strain kem1, hits give low values 1 | locus YGL227W, strain vid30, hits give low values 0.993 | locus YGL240W, strain doc1, hits give low values 1 | locus YGL248W, strain PDE1, hits give low values 1.01 | locus YGL253W, strain hxk2, hits give low values 1.01 | locus YGR078C, strain PAC10, hits give low values 1 | locus YGR135W, strain pre9, hits give low values 1 | locus YGR252W, strain gcn5, hits give low values 0.994 | locus YHR013C, strain ard1, hits give low values 0.988 | locus YHR027C, strain rpn1, hits give low values 1.01 | locus YHR030C, strain SLT2, hits give low values 1.01 and 1.03 | locus YHR079C, strain IRE1 (second series), hits give low values 1.01 | locus YHR079C, strain IRE1, hits give low values 1.03 | locus YHR094C, strain hxt1, hits give low values 1.01 | locus YHR129C, strain ARP1, hits give low values 1 | locus YHR142W, strain chs7, hits give low values 1.01 | locus YHR200W, strain rpn10, hits give low values 1.03 | locus YIL066C, strain RNR3, hits give low values 1.01 | locus YIL073C, strain SPO22, hits give low values 1.06 | locus YIL125W, strain kgd1, hits give low values 1.01 | locus YIR030C, strain dcg1, hits give low values 1.02 | locus YJL092W, strain hpr5, hits give low values 1 | locus YJL095W, strain BCK1 (second series), hits give low values 1 | locus YJL095W, strain BCK1, hits give low values 0.997 and 1.04 | locus YJL115W, strain asf1, hits give low values 1.01 | locus YJL129C, strain trk1, hits give low values 1 | locus YJL134W, strain LCB3, hits give low values 1.01 | locus YJL154C, strain vps35, hits give low values 1.01 | locus YJL164C, strain tpk1, hits give low values 0.999 | locus YJL166W, strain qcr8, hits give low values 1 | locus YJL168C, strain set2, hits give low values 1.01 | locus YJL187C, strain SWE1 (second series), hits give low values 1.01 | locus YJL187C, strain SWE1, hits give low values 1.01 | locus YJR043C, strain POL32, hits give low values 1.01 | locus YJR066W, strain TOR1, hits give low values 0.965 | locus YJR075W, strain HOC1, hits give low values 1.01 | locus YKL009W, strain mrt4, hits give low values 1.02 | locus YKL068W, hits give low values 1 | locus YKL085W, strain MDH1 (second series), hits give low values 1 | locus YKL085W, strain MDH1, hits give low values 1 | locus YKL160W, strain elf1, hits give low values 0.998 | locus YKL190W, strain CNB1, hits give low values 1.01 | locus YKR001C, strain vps1, hits give low values 1.05 | locus YKR026C, strain gcn3, hits give low values 1.01 | locus YKR091W, strain srl3, hits give low values 1 | locus YLL001W, strain dnm1, hits give low values 0.996 | locus YLL026W, hits give low values 0.999 | locus YLL041C, strain sdh2, hits give low values 1.01 | locus YLR027C, strain aat2, hits give low values 1.03 | locus YLR039C, strain RIC1, hits give low values 0.995 | locus YLR058C, strain SHM2, hits give low values 1 | locus YLR102C, strain apc9, hits give low values 1.01 | locus YLR113W, strain HOG1, hits give low values 0.982 | locus YLR221C, strain rsa3, hits give low values 0.999 | locus YLR258W, strain gsy2, hits give low values 0.997 | locus YLR262C, strain YPT6 (second series), hits give low values 0.991 | locus YLR262C, strain YPT6, hits give low values 1.02 | locus YLR268W, strain sec22, hits give low values 1.02 | locus YLR320W, strain mms22, hits give low values 1 | locus YLR330W, strain CHS5, hits give low values 1.01 | locus YLR342W, strain FKS1 (second series), hits give low values 1.02 | locus YLR342W, strain FKS1, hits give low values 1.01 | locus YLR357W, strain rsc2, hits give low values 1.02 | locus YLR370C, strain arc18, hits give low values 1 | locus YLR371W, strain rom2, hits give low values 1.02 | locus YLR384C, strain iki3, hits give low values 0.994 | locus YLR418C, strain cdc73, hits give low values 0.997 | locus YML016C, strain PPZ1, hits give low values 1.01 | locus YML032C, strain rad52, hits give low values 1.02 | locus YML120C, strain ndi1, hits give low values 1.01 | locus YML124C, strain tub3, hits give low values 1 | locus YMR058W, strain fet3, hits give low values 1.01 | locus YMR078C, strain ctf18, hits give low values 1.01 | locus YMR125W, strain sto1, hits give low values 1.01 | locus YMR129W, hits give low values 1 | locus YMR205C, strain PFK2, hits give low values 0.988 | locus YMR223W, strain ubp8, hits give low values 1.01 | locus YMR231W, strain pep5, hits give low values 1 | locus YMR263W, strain SAP30, hits give low values 1.01 | locus YMR307W, strain GAS1, hits give low values 1.03 | locus YNL067W, strain RPL9B, hits give low values 1 | locus YNL071W, strain lat1, hits give low values 1.01 | locus YNL128W, strain TEP1, hits give low values 1.03 | locus YNL153C, strain GIM3, hits give low values 1 | locus YNL183C, strain NPR1, hits give low values 0.987 | locus YNL209W, strain ssb2, hits give low values 1.01 | locus YNL233W, strain BNI4, hits give low values 0.996 | locus YNL248C, strain rpa49, hits give low values 0.958 | locus YNL250W, strain rad50, hits give low values 1 | locus YNL271C, strain bni1, hits give low values 1.01 | locus YNL298W, strain CLA4, hits give low values 1.02 | locus YNL307C, strain MCK1, hits give low values 1.03 | locus YNL322C, strain KRE1 (second series), hits give low values 0.998 | locus YNL322C, strain KRE1, hits give low values 1 | locus YNR049C, strain mso1, hits give low values 1.01 | locus YNR052C, strain pop2, hits give low values 1.01 | locus YOL006C, strain TOP1, hits give low values 1.02 | locus YOL012C, strain htz1 1.37 | locus YOL147C, strain pex11, hits give low values 1.01 | locus YOR001W, strain rrp6, hits give low values 1.02 | locus YOR061W, strain CKA2, hits give low values 1.02 | locus YOR069W, strain VPS5, hits give low values 1.01 | locus YOR070C, strain gyp1, hits give low values 1.02 | locus YOR080W, strain dia2, hits give low values 0.992 | locus YOR083W, strain WHI5, hits give low values 0.988 | locus YOR106W, strain vam3, hits give low values 1.01 | locus YOR136W, strain idh2, hits give low values 1.01 | locus YOR144C, strain elg1, hits give low values 1.02 | locus YOR184W, strain ser1, hits give low values 1.02 | locus YOR231W, strain MKK1, hits give low values 1.02 | locus YOR265W, strain rbl2, hits give low values 1.01 | locus YOR270C, strain vph1, hits give low values 1.02 | locus YOR290C, strain snf2, hits give low values 0.982 | locus YOR316C, strain cot1, hits give low values 1.01 | locus YPL051W, strain arl3, hits give low values 1.04 | locus YPL055C, strain LGE1, hits give low values 1.01 | locus YPL078C, strain atp4, hits give low values 1.01 | locus YPL106C, strain sse1, hits give low values 0.987 | locus YPL240C, strain hsp82, hits give low values 0.997 | locus YPL241C, strain CIN2, hits give low values 1.01 | locus YPL256C, strain CLN2, hits give low values 1.02 | locus YPR119W, strain clb2, hits give low values 1.01 | locus YPR141C, strain kar3, hits give low values 1 | locus YPR163C, strain tif3, hits give low values 1.03 | locus YPR167C, strain met16, hits give low values 1.01 | strain wtn01, hits give low values 1.03
